Calls of active or inactive are those of the source. How the source made its calls: active means hit-call score of the fitted dose curve at least 0.9, where 1 is the maximum; inactive means score below 0.9.

Read-out in test [1]: Interleukin-6 (IL6), IL6 (gene 3569)
In words: BSK_CASM3C_IL6: BioMAP Diversity Plus: CASM3C Assay for Interleukin-6 (IL6) Biomarker Activity for (AID 2283040). The settings on record: primary human coronary artery smooth muscle cells; actives raise or lower the signal.

Read-out in test [2]: Tissue plasminogen activator (tPA), PLAT (gene 5327)
In words: BSK_BE3C_tPA: BioMAP Diversity Plus: BE3C Assay for Tissue plasminogen activator (tPA) Biomarker Activity (AID 2283041).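 Further: tPA level quantified by ELISA one day after compound addition.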 The settings on record: primary human bronchial epithelial cells; actives raise or lower the signal. Put shortly:
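Primary human lung bronchial epithelial cultures receive test chemical; after 24 h, tPA is quantified by ELISA, and gain or loss of signal is fitted bidirectionally relative to DMSO baseline.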

Read-out in test [3]: Interleukin-8 (IL8), CXCL8 (gene 3576)
Put plainly: BSK_CASM3C_IL8: BioMAP Diversity Plus: CASM3C Assay for Interleukin-8 (IL8) Biomarker Activity (AID 2283042).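 Further: IL-8 protein level quantified by ELISA.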 The settings on record: primary human coronary artery smooth muscle cells; actives raise or lower the signal.

Read-out in test [4]: Human Leukocyte Antigen - DR isotype (HLADR), HLA-DRA (gene 3122)
In words: BSK_CASM3C_HLADR: BioMAP Diversity Plus: CASM3C Assay for Human Leukocyte Antigen - DR isotype (HLADR) Biomarker Activity (AID 2283043).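 Further: cell-surface HLA-DR protein level quantified by ELISA.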 Particulars: primary human coronary artery smooth muscle cells; actives raise or lower the signal.

Read-out in test [5]: Macrophage colony-stimulating factor (MCSF), CSF1 (gene 1435)
In words: BSK_CASM3C_MCSF: BioMAP Diversity Plus: CASM3C Assay for Macrophage colony-stimulating factor (MCSF) Biomarker Activity (AID 2283044).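 Further: M-CSF protein amount quantified by ELISA after 24 h exposure.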 Particulars: primary human coronary artery smooth muscle cells; actives raise or lower the signal.

Read-out in test [6]: Low-density lipoprotein receptor (LDLR), LDLR (gene 3949)
Put plainly: BSK_CASM3C_LDLR: BioMAP Diversity Plus: CASM3C Assay for Low-density lipoprotein receptor (LDLR) Biomarker Activity (AID 2283045).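 Further: LDLR protein level on the cell surface quantified by ELISA.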 Particulars: primary human coronary artery smooth muscle cells; actives raise or lower the signal.

Read-out in test [7]: Monocyte Chemoattractant Protein-1 (MCP1), CCL2 (gene 6347)
In words: BSK_CASM3C_MCP1: BioMAP Diversity Plus: CASM3C Assay for Monocyte Chemoattractant Protein-1 (MCP1) Biomarker Activity (AID 2283046).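 Further: MCP-1 level quantified by ELISA 24 h after dosing.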 The settings on record: primary human coronary artery smooth muscle cells; actives raise or lower the signal.

Test [8] is described as follows: BSK_CASM3C_Proliferation: Cell Proliferation Assessment in the BioMAP Diversity Plus: CASM3C Assay (AID 2283047).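 Further: sulforhodamine B total protein stain as relative cell number at 560 nm; sub-confluent cells exposed 48 h before staining; fitted both ways against DMSO so gain or loss of cell number.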 The settings on record: primary human coronary artery smooth muscle cells.
Read-out in test [9]: Monokine induced gamma interferon (MIG), CXCL9 (gene 4283)
Put plainly: BSK_CASM3C_MIG: BioMAP Diversity Plus: CASM3C Assay for Monokine induced gamma interferon (MIG) Biomarker Activity (AID 2283048).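 Further: MIG protein level measured by ELISA.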 Particulars: primary human coronary artery smooth muscle cells; actives raise or lower the signal.

Read-out in test [10]: serum amyloid A (SAA), SAA1 (gene 6288)
Put plainly: BSK_CASM3C_SAA: BioMAP Diversity Plus: CASM3C Assay for serum amyloid A (SAA) Biomarker Activity (AID 2283049).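 Further: SAA protein level quantified by ELISA.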 The settings on record: primary human coronary artery smooth muscle cells; actives raise or lower the signal.

Consider `CNC(=O)ON=C(SC)C(=O)N(C)C`, for which the outcome in [1], in [2], in [3], in test [4], in test [5] and in test [6] was inactive. Also, the result in test [7], in [8], in [9] and in [10] was inactive.

With `CN(C)C(=O)Nc1cccc(C(F)(F)F)c1`, the result in test [1], in [2], in test [3], in [4], in test [5] and in [6] was inactive. Further, the result in [7], in test [8], in test [9] and in test [10] was inactive.

In the case of `S=C1NCCN1`, the outcome in [1], in test [2], in test [3], in [4], in test [5] and in test [6] was inactive. The result in test [7], in test [8], in [9] and in test [10] was inactive.

With `CCCCOC(=O)[C@@H](C)Oc1ccc(Oc2ccc(C#N)cc2F)cc1`, the result in test [1], in test [2], in test [3], in test [4], in [5] and in test [6] was inactive. For the same compound, the result in test [7], in test [8], in test [9] and in [10] was inactive.

For `CNC(=O)ON=C(C)SC`, the result in test [1], in test [2], in test [3], in test [4], in [5] and in test [6] was inactive. The outcome in test [7], in test [8], in [9] and in [10] was inactive.

As usually defined, the AC50 is the concentration at which the activity in the assay is half-maximal. As to `CCOP(=S)(OCC)Oc1cc(C)nc(C(C)C)n1`, the result in [1], in test [2], in test [3], in [4], in [5] and in test [6] was inactive. In addition, the result in [7], in test [9] and in [10] was inactive. Besides, the AC50 in test [8] is 14.3 µM (active).

`FC(F)C(F)(F)OCC(Cn1cncn1)c1ccc(Cl)cc1Cl` (stereo not given): the outcome in test [1], in test [2], in test [3], in test [4], in test [5] and in test [6] was inactive. Moreover, the result in [7], in test [8], in [9] and in test [10] was inactive.

For `CCc1cccc(C)c1N(C(=O)CCl)C(C)COC` (stereo not given), the outcome in test [1], in test [2], in test [3], in test [4], in test [5] and in test [6] was inactive. The result in test [7], in test [8], in test [9] and in [10] was inactive.

For `CCOP(=O)(OCC)Oc1cc(C)nc(C(C)C)n1`, the result in [1], in test [2], in test [3], in test [4], in test [5] and in test [7] was inactive. The result in [8], in [9] and in [10] was inactive. In addition, in [6], the AC50 was 20 µM (active).

For `CN1COCN(Cc2cnc(Cl)s2)C1=N[N+](=O)[O-]`, the result in test [1], in test [2], in test [3], in test [4], in test [5] and in test [6] was inactive. The result in test [7], in [8], in [9] and in [10] was inactive.

As for `CC1(C(=O)Nc2ccc(O)c(Cl)c2Cl)CCCCC1`, the result in test [1], in [2], in [3], in [4], in test [5] and in test [6] was inactive. Moreover, the outcome in test [7], in test [8], in test [9] and in test [10] was inactive.

Regarding `CON=C(C(=O)OC)c1ccccc1CON=C(C)c1cccc(C(F)(F)F)c1`, the AC50 was 1.92 µM (active) in test [1], 2.68 µM (active) in test [7] and 8.75 µM (active) in test [8]. In addition, the outcome in [2], in test [3], in [4], in test [5], in test [6] and in [9] was inactive. In addition, in [10], the result was inactive.

Consider `COP(=O)(OC)OC(Br)C(Cl)(Cl)Br` (stereo not given), for which the AC50 was 31.2 µM (active) in [1]; 32.2 µM (active) in [3]; 27.7 µM (active) in [5]; 28.6 µM (active) in [7]; 11.2 µM (active) in test [8]; 29.8 µM (active) in test [9]. Moreover, in test [10], the AC50 is 29.9 µM (active). Also, the result in test [2], in test [4] and in test [6] was inactive.

As to `COc1cccc(C(=O)NN(C(=O)c2cc(C)cc(C)c2)C(C)(C)C)c1C`, the outcome in test [1], in test [2], in test [3], in [4], in [5] and in test [6] was inactive. In addition, the outcome in [7], in test [8], in test [9] and in test [10] was inactive.

For the compound `Cc1cc(C2CC2)nc(Nc2ccccc2)n1`, the result in [1], in test [2], in test [3], in test [4], in [5] and in [6] was inactive. In addition, the outcome in test [7], in test [9] and in test [10] was inactive. Moreover, the AC50 in test [8] was 14.4 µM (active).

Take `C=C(C)[C@H]1Cc2c(ccc3c2O[C@@H]2COc4cc(OC)c(OC)cc4[C@@H]2C3=O)O1`: the outcome in test [1], in [2], in test [3], in [4], in [5] and in [6] was inactive. Further, the result in [7], in test [9] and in test [10] was inactive. The AC50 in [8] was 3.97 µM (active).

Regarding `Cc1ccn2nc(S(=O)(=O)Nc3c(F)cccc3F)nc2n1`, the outcome in test [1], in test [2], in [3], in test [4], in [5] and in test [6] was inactive. Moreover, the result in test [7], in test [8], in test [9] and in test [10] was inactive.

Consider `CC(C)[C@H](C(=O)O[C@H](C#N)c1cccc(Oc2ccccc2)c1)c1ccc(Cl)cc1`, for which the result in [1], in [2], in [3], in test [4], in test [5] and in [6] was inactive. Besides, the result in [7], in test [9] and in test [10] was inactive. Besides, the AC50 in test [8] is 9.47 µM (active).

The record behind these values is PubChem BioAssay (EPA / NIEHS).
